From PubChem BioAssay (NCATS)
“And” between values parts separate entries of the source, which are not always exact repeats. Equal values may be shown once. Results filed as inconclusive are left out. The source made the active and inactive calls. Unless noted, calls follow the shape of the dose curve; as a rule, active = well fitted curve in the direction sought with a large enough effect; inconclusive = small, poorly fitted or top-dose-only effect, or another doubt; inactive = no such curve, though single readings can be large; an effect the other way counts as inactive or inconclusive.

Key:
[1] = AP1 Signaling Pathway (AID 357; active = well fitted curve in either direction with a large enough effect, not every such curve was filed as active;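 also: ME-180 reporter cells stimulated with EGF at its EC50 level; % is scaled to controls: 0 for no effect and ±100 for the full control effect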)
In short: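 Titration-series screen for positive or negative modulators of EC50 EGF-induced signaling in ME-180 cells carrying an AP-1-driven beta-lactamase reporter. After 5 hours at 37 degrees Celsius, CCF4 460nm/530nm emission ratio gave %Activity; AC50 values derived.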

[2] = NFAT Signaling Pathway (AID 444; active = well fitted curve in either direction with a large enough effect, not every such curve was filed as active;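 also: carbachol stimulus at about its EC50 of 1 µM final; % is scaled to controls: 0 for no effect and ±100 for the full control effect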); conditions: Jurkat NFAT-bla M1, carbachol, beta-lactamase ratio, 5 h; at 17.2 µM (top of the series) unless noted
In short: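 Read-out: CCF4 FRET ratio (460 nm/530 nm) after 1 h RT dye loading, used for %activity and AC50 from titration series. Cells: Jurkat NFAT-β-lactamase/M1 line, treated with compound plus 1 uM carbachol for 5 h, 37 °C.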

[3] = Stat Signaling Pathway (AID 446; active = well fitted curve in either direction with a large enough effect, not every such curve was filed as active;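 also: ME-180 cervical cancer cells given 40 pM IL-6 alongside compound; SIE-controlled beta-lactamase reporter measured as 460/530 nm FRET emission ratio; % is scaled to controls: 0 for no effect and ±100 for the full control effect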)
In short: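 Overnight-plated ME-180 cells bearing a STAT Inducible Element beta-lactamase reporter; 5 h co-exposure to compound and 40 pM IL-6; values normalized to 300 pM IL-6 and 125 nM JAK inhibitor controls.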

[4] = target: Glucocorticoid receptor (Homo sapiens) (UniProt P04150); experiment: GR-GFP Redistribution (AID 450;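 active = compounds whose dose series gives a full or clear partial fitted curve of increased nuclear translocation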; also: potency is read from the fitted curve at half-maximal effect); conditions: U2OS GR-GFP nuclear translocation, laser cytometry, 2 h
Sequence of Glucocorticoid receptor (Homo sapiens) (P04150 whole entry, looked up, the tested form may be a part): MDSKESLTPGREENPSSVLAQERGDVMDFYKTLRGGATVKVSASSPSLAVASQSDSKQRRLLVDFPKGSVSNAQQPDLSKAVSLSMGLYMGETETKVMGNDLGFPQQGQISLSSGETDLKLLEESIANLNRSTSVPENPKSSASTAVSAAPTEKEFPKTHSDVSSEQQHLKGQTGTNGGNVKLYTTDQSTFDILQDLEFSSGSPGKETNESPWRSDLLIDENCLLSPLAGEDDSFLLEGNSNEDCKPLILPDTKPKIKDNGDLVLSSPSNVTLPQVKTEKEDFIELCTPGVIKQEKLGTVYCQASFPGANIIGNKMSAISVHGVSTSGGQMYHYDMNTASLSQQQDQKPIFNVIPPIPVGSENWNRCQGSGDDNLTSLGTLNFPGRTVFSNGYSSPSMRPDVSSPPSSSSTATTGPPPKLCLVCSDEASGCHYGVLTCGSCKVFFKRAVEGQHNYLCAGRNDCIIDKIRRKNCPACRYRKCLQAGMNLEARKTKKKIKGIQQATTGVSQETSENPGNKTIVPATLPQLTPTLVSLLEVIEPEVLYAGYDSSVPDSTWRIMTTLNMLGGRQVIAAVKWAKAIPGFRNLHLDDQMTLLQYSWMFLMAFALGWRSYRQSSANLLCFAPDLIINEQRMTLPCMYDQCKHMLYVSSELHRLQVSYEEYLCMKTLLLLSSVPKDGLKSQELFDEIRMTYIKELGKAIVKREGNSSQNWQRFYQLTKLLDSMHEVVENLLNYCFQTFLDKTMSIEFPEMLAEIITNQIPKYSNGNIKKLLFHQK

[5] = target: Glucocorticoid receptor (Homo sapiens) (UniProt P04150); experiment: GR-EFC Redistribution (AID 451; calls by dose curve; also: potency is read from the fitted curve at half-maximal effect); conditions: CHO-K1 GR-EFC translocation, beta-gal luminescence, 2 h
In short: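 Translocation of GR-ED fusion to nuclear EA restores b-gal, read by luminescence after 1 h room-temperature detection. Engineered CHO-K1 biosensor cells, 1,000/well, exposed 2 h at 37 C to titrations up to 46 uM final.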

[6] = target: Mitogen-activated protein kinase 10 (Mus musculus) (UniProt Q61831); experiment: JNK3 AlphaScreen Assay (AID 530; active = well fitted curve in either direction with a large enough effect, not every such curve was filed as active;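 also: kinase came from lysate of stimulated human HepG2 cells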; also: potency is read from the fitted curve at half-maximal effect)
In short: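 qHTS titrations with 15 min compound pre-incubation before adding ATP (10 uM final). Read-out: AlphaScreen of Ser73-phosphorylated biotin-GST-cJun using HepG2 lysate JNK3 activated by IL-1β and TNFα.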

[7] = target: 3',5'-cyclic-AMP phosphodiesterase 4B (Homo sapiens) (UniProt Q07343); experiment: qHTS Assay for Inhibitors of PDE-IV (AID 607; active = well fitted activation curve with a large enough effect in the main read-out, with a control signal flat, not every such curve was filed as active; also: % of control where 0% means no effect)
Sequence of 3',5'-cyclic-AMP phosphodiesterase 4B (Homo sapiens) (Q07343 whole entry, looked up): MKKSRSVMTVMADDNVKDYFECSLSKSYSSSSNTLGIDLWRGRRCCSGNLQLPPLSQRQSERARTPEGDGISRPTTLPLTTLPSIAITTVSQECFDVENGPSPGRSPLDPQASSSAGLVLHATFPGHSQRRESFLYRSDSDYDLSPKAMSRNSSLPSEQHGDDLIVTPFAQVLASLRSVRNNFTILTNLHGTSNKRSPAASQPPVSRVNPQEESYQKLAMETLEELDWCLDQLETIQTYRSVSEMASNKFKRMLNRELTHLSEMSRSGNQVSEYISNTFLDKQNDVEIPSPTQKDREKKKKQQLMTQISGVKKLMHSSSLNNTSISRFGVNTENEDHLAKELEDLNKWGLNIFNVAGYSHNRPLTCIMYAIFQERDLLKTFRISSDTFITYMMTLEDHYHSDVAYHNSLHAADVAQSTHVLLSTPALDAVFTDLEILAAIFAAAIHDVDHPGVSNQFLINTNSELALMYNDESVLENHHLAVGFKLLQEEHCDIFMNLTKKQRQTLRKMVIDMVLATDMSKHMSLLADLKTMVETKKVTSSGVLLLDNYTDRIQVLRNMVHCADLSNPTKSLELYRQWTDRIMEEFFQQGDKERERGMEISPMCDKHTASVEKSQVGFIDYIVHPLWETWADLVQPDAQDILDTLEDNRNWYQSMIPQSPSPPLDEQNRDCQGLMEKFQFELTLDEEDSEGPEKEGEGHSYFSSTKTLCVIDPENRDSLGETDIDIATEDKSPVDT
In short: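 Live HEK293 cells with a modified cyclic nucleotide-gated (CNG) channel report intracellular cAMP via membrane-potential dye fluorescence (ex 535/em 590 nm). Endogenous PDE-IV was targeted. Compounds were tested at up to 22.9 uM final; RO 20-1724 100 uM served as control.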

[8] = qHTS Assay for Lipid Storage Modulators (AID 1519; calls by dose curve); conditions: Drosophila S3 cells, BODIPY lipid droplet/cell ratio, laser cytometry, cells loaded with oleic acid; for activity change, negative = inhibition: at 25.7 µM (top of the series)
In short: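 Cells seeded at 5,000 per well were treated with compounds over a concentration series and loaded with oleic acid (400 uM, as added). Lipid droplet fluorescence (488 nm excitation, 500-530 nm channel) was read by laser-scanning cytometry and normalized to 20 uM Triacsin C.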

[9] = target: Ubiquitin carboxyl-terminal hydrolase 1 (Homo sapiens) (UniProt O94782); experiment: Inhibitors of USP1/UAF1: Pilot qHTS (AID 504865);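 also: rhodamine fluorescence freed from ubiquitin-rhodamine substrate followed over time; top concentration of the series differs between compounds; % is scaled to controls: 0 for no effect and ±100 for the full control effect; nearly all actives have a fitted effect of over 35% in size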
Sequence of Ubiquitin carboxyl-terminal hydrolase 1 (Homo sapiens) (O94782 whole entry, looked up): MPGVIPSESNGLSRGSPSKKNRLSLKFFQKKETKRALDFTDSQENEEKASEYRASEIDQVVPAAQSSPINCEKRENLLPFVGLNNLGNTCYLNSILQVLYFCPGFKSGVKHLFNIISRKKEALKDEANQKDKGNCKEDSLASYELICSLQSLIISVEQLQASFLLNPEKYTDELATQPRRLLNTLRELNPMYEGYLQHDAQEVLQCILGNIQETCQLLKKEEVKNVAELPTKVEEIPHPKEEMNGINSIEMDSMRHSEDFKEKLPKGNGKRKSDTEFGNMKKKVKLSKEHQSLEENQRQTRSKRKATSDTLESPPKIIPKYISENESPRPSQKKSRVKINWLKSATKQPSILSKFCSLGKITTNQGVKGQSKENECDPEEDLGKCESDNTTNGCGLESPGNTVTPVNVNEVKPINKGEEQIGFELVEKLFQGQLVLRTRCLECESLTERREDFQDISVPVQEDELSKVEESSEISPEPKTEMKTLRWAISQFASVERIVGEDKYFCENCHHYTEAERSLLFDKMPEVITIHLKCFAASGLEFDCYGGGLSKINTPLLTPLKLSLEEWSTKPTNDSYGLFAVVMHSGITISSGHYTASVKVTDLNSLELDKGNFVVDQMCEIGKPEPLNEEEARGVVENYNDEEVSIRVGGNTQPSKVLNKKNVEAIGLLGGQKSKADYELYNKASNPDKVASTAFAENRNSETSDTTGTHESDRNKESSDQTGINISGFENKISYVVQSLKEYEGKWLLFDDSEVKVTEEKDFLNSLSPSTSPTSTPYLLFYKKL
In short: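 Kinetic fluorescence assay: 1nM USP1/UAF1, 15 min compound preincubation, then 150nM Ub-Rho; 480/540 nm.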

[10] = target: ATP-dependent 6-phosphofructokinase (Trypanosoma brucei brucei) (UniProt O15648); experiment: qHTS Assay to Find Inhibitors of T. brucei phosphofructokinase: hit validation (AID 492961);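 also: luminescence reports ADP formed as PFK phosphorylates fructose-6-phosphate with ATP; % is scaled to controls: 0 for no effect and ±100 for the full control effect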
Sequence of ATP-dependent 6-phosphofructokinase (Trypanosoma brucei brucei) (O15648 whole entry, looked up): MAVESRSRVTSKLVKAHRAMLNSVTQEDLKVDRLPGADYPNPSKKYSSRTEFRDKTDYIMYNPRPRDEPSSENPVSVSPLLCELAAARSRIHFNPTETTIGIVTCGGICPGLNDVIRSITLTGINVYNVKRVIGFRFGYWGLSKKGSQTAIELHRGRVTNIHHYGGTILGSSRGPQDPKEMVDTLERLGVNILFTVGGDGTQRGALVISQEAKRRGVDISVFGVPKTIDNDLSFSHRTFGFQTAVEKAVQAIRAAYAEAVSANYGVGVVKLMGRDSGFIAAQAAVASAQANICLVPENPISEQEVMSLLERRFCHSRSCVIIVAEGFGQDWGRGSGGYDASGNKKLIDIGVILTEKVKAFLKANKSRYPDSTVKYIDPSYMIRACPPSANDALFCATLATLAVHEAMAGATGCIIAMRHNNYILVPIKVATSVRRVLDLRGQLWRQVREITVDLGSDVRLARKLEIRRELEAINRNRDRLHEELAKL
In short: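 ADP-Glo luminescence read-out of ADP formed by 1.25 nM PFK from 0.1 mM ATP and 0.5 mM F6P (TEA pH 8.0, 45 min, RT). Compounds titrated; activity normalized to no-enzyme and full-enzyme controls.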

[11] = qHTS profiling for inhibitors of Plasmodium falciparum proliferation (AID 504749);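 also: 0% = DMSO vehicle and full inhibition = artemisinin control; nearly all actives have a fitted effect of over 60% in size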; conditions: P. falciparum in erythrocytes, SYBR Green DNA, 72 h, at 12.8 µM (top of the series)
In short: (§1)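 SYBR Green fluorescence of parasite DNA, read after lysis and overnight dark incubation, measured growth over 72 h in erythrocyte culture at 0.3% parasitemia and 2.5% hematocrit. Data normalised to DMSO and 0.29 uM artemisinin, with plate-drift correction.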

C2A = experiment: as above; conditions: P. falciparum in erythrocytes, SYBR Green DNA, 72 h; series mostly up to 12.8 µM
In short: as §1

CP201 = experiment: as above; conditions: P. falciparum in erythrocytes, SYBR Green DNA, 72 h; series mostly up to 12.8 µM
In short: as §1

CP238 = experiment: as above; conditions: P. falciparum in erythrocytes, SYBR Green DNA, 72 h; series mostly up to 12.8 µM
In short: as §1

CP250 = experiment: as above; conditions: P. falciparum in erythrocytes, SYBR Green DNA, 72 h; series mostly up to 12.8 µM
In short: as §1

FAB9 = experiment: as above; conditions: P. falciparum in erythrocytes, SYBR Green DNA, 72 h; series mostly up to 12.8 µM
In short: as §1

JCK = experiment: as above; conditions: P. falciparum in erythrocytes, SYBR Green DNA, 72 h; series mostly up to 12.8 µM
In short: as §1

PC49 = experiment: as above; conditions: P. falciparum in erythrocytes, SYBR Green DNA, 72 h; series mostly up to 12.8 µM
In short: as §1

SC27B = experiment: as above; conditions: P. falciparum in erythrocytes, SYBR Green DNA, 72 h; series mostly up to 12.8 µM
In short: as §1

[12] = S16 Schwann cell PMP22 intronic element firefly luciferase assay (AID 624032);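 also: plate controls were DMSO for no effect and PTC124 positive control mean for full effect; nearly all actives have a fitted effect of over 30% in size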
In short: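 Luciferase reporter of PMP22 intronic-element expression in stably transfected S16 rat Schwann cells, read by ONE-Glo luminescence after 24 h compound exposure at 37 C. Activity scaled between DMSO (0%) and positive-control PTC124; concentration-effect curves quality-classified.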

[13] = measured here: cell count channel max response
[14] = measured here: lipid channel max response

O=C(O)CCCC[C@H]1SC[C@H]2NC(=O)N[C@@H]21
active: Potency [6] 0.00126 µM
5.29%: max response [8, 13]
0.0876%: max response [8, 14]
inactive: outcome [1] | activity change, negative = inhibition [2] 2.95% | outcome [3] | Potency [4] > 20.6 µM | Potency [5] > 20.6 µM | outcome [7] | activity change, negative = inhibition [8] -3.62% | Potency [9]

O=c1cc(-c2ccc(O)cc2)oc2c([C@H]3O[C@@H](CO)[C@@H](O)[C@@H](O)[C@@H]3O)c(O)cc(O)c12
1.02%: max response [8, 14]
-1.3%: max response [8, 13]
inactive: outcome [1] | activity change, negative = inhibition [2] 2.91% | outcome [3] | Potency [4] > 20.6 µM | Potency [5] > 20.6 µM | Potency [6] | outcome [7] | activity change, negative = inhibition [8] -1.45% | Potency [9]

Cc1onc(-c2ccccc2Cl)c1C(=O)N[C@H]1C(=O)N2[C@H]1SC(C)(C)[C@H]2C(=O)O
inactive: outcome [1] | activity change, negative = inhibition [2] -2.89% | outcome [3] | Potency [4] > 20.6 µM | Potency [5] > 20.6 µM | Potency [6] | outcome [7] | activity change, negative = inhibition [8] -0.309% | outcome [10] | Potency [9] | activity, negative = inhibition ([11]; parasite line A) 10.5% | activity, negative = inhibition ([11]; parasite line B) 7.79% | Potency (C2A) | Potency (CP201) | Potency (CP238) | Potency (CP250) | Potency (FAB9) | Potency (JCK) | Potency (PC49) | Potency (SC27B)
6.25%: max response [8, 13]
7.41%: max response [8, 14]

C[C@H]1CS(=O)(=O)CCN1/N=C\c1ccc([N+](=O)[O-])o1
-15.4%: max response [8, 13]
-17.6%: max response [8, 14]
inactive: outcome [1] | activity change, negative = inhibition [2] 1.33% | outcome [3] | Potency [4] > 20.6 µM | Potency [5] > 20.6 µM | Potency [6] | activity change, negative = inhibition [8] -3.89% | outcome [10] | Potency [9] | Potency [12] | activity, negative = inhibition ([11]; parasite line A) -17.9% | activity, negative = inhibition ([11]; parasite line B) -12.5% | Potency (C2A) | Potency (CP201) | Potency (CP238) | Potency (CP250) | Potency (FAB9) | Potency (JCK) | Potency (PC49) | Potency (SC27B)

COc1ccc([C@@H]2CC(=O)c3c(O)cc(O)cc3O2)cc1O
-5.78%: max response [8, 13]
inactive: outcome [1] | activity change, negative = inhibition [2] -2.52% | outcome [3] | Potency [4] > 20.6 µM and > 46 µM | Potency [5] > 20.6 µM and > 46 µM | Potency [6] | outcome [7] | activity change, negative = inhibition [8] 0.892% | Potency [9]
-2.83%: max response [8, 14]

CN(C)CCCO[C@H]1[C@@H]2OC(C)(C)O[C@@H]2O[C@@H]1[C@H](O)CO
-1.4%: max response [8, 13]
-0.368%: max response [8, 14]
inactive: outcome [1] | activity change, negative = inhibition [2] -2.11% | outcome [3] | Potency [4] > 20.6 µM | Potency [5] > 20.6 µM | Potency [6] | outcome [7] | activity change, negative = inhibition [8] 0.679% | Potency [9]

CCCC(=O)Nc1ncnc2c1ncn2[C@@H]1O[C@H]2COP(=O)(O)O[C@@H]2[C@@H]1OC(=O)CCC
-2.67%: max response [8, 13]
-4.54%: max response [8, 14]
inactive: outcome [1] | activity change, negative = inhibition [2] 16.7% | outcome [3] | Potency [4] > 20.6 µM | Potency [5] > 20.6 µM | Potency [6] | outcome [7] | activity change, negative = inhibition [8] -1.42% | Potency [9]

C[C@@H]1[C@H](C)CC[C@@]2(C(=O)O[C@H]3O[C@@H](CO[C@H]4O[C@@H](CO)[C@@H](O[C@H]5O[C@@H](C)[C@@H](O)[C@@H](O)[C@@H]5O)[C@@H](O)[C@@H]4O)[C@@H](O)[C@@H](O)[C@@H]3O)CC[C@]3(C)C(=CC[C@H]4[C@@]5(C)C[C@@H](O)[C@@H](O)[C@](C)(CO)[C@@H]5CC[C@@]43C)[C@@H]12
-4%: max response [8, 13]
-10.2%: max response [8, 14]
inactive: outcome [1] | activity change, negative = inhibition [2] -1.63% | outcome [3] | Potency [4] > 20.6 µM | Potency [5] > 20.6 µM | Potency [6] | outcome [7] | activity change, negative = inhibition [8] -3.24% | Potency [9]

Cc1n[nH]c(=O)[nH]c1=O
inactive: outcome [1] | activity change, negative = inhibition [2] -10% | outcome [3] | Potency [4] > 20.6 µM | Potency [5] > 20.6 µM | Potency [6] | outcome [7] | activity change, negative = inhibition [8] 1.08% | Potency [9]
-2.22%: max response [8, 14]
-2.21%: max response [8, 13]

CC(C)n1c(/C=C\[C@@H](O)C[C@@H](O)CC(=O)O)c(-c2ccc(F)cc2)c2ccccc21
-6.17%: max response [8, 13]
-6.63%: max response [8, 14]
inactive: outcome [1] | activity change, negative = inhibition [2] 6.57% | outcome [3] | Potency [4] > 20.6 µM | Potency [5] > 20.6 µM | Potency [6] | outcome [7] | activity change, negative = inhibition [8] -2.74%

CC(C)(C)NC[C@H](O)COc1cccc2c1C[C@@H](O)[C@@H](O)C2
-8.96%: max response [8, 13]
-13.2%: max response [8, 14]
inactive: outcome [1] | activity change, negative = inhibition [2] -3.7% | Potency [4] > 20.6 µM | Potency [5] > 20.6 µM | outcome [7] | activity change, negative = inhibition [8] -2.96% | outcome [10] | Potency [9] | Potency [12] | activity, negative = inhibition ([11]; parasite line A) 4.79% | activity, negative = inhibition ([11]; parasite line B) 2.07% | Potency (C2A) | Potency (CP201) | Potency (CP238) | Potency (CP250) | Potency (FAB9) | Potency (JCK) | Potency (PC49) | Potency (SC27B)

CC[C@@H]1OC(=O)[C@H](C)[C@H](O[C@@H]2C[C@](C)(OC)[C@H](O)[C@H](C)O2)[C@H](C)[C@H](O[C@@H]2O[C@@H](C)C[C@@H](N(C)C)[C@@H]2O)[C@](C)(O)C[C@H](C)C(=NOCOCCOC)[C@H](C)[C@H](O)[C@]1(C)O
-2.35%: max response [8, 13]
inactive: outcome [1] | activity change, negative = inhibition [2] -1.03% | Potency [4] > 20.6 µM | Potency [5] > 20.6 µM | Potency [6] | activity change, negative = inhibition [8] 0.83% | outcome [10] | Potency [12] | activity, negative = inhibition ([11]; parasite line B) -20.4% | Potency (C2A) | Potency (CP201) | Potency (CP238) | Potency (CP250) | Potency (FAB9) | Potency (JCK) | Potency (PC49) | Potency (SC27B)
-1.19%: max response [8, 14]
